Reference: PubChem BioAssay AID1016 (Sanford-Burnham Center for Chemical Genomics, 2008)
About 330 (0.17%) of roughly 200,000 compounds were called active. What follows is part of a selection rich in actives, with near analogues and random picks from the rest. Unmarked numbers belong to inactive results.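 Rule for the calls: active = activation factor of 2 or more at 20 µM, a signal rise over negative controls twice the positive control's; inactive = the rest.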

System: alkaline phosphatase, intestinal [Bos taurus]
Assay: IAP enzyme activity enhancers – biochemical, bovine IAP, CDP-star luminescence, primary screen (AID 1016)
Conditions: purified bovine IAP, 30 min, at 20 µM, hits give high values, fold of DMSO-control signal, blank-subtracted

Row | Structure (SMILES) | activation factor
1 | O=C(O)c1n[nH]nc1-c1ccccc1 | 0.9
2 | O=C(C1CCN(S(=O)(=O)c2ccc(Br)s2)CC1)N1CCN(C2CCCCC2)CC1 | 1.2
3 | CCc1nnc(NC(=O)C2CC(=O)N(c3ccc4c(c3)OCCO4)C2)s1 (stereo unspecified) | 0.4
4 | Cc1ccc(Sc2ccncc2S(N)(=O)=O)cc1 | 0.5
5 | CCN(CC)CCCSc1nc2ccccc2s1 | 1.1
6 | CC(=O)N1CCN(S(=O)(=O)c2ccc(C)c([N+](=O)[O-])c2)C1C(C)C (stereo unspecified) | 1
7 | Cc1c(NC(=O)CCC2CCCCC2)cc(C(=O)N2CCOCC2)cc1[N+](=O)[O-] | 0.9
8 | Cc1ccc(NC(=O)NC2CCCCC2)cc1S(=O)(=O)N1CCOCC1 | 1.2
9 | Fc1ccccc1Cc1ccc(Cl)nn1 | 0.9
10 | CCOC(=O)NN1C(=O)c2ccccc2NC1c1ccccc1O (stereo unspecified) | 1
11 | CCC(=O)N1c2ccccc2NC2=C(C(=O)CCC2)C1c1ccco1 (stereo unspecified) | 1
12 | COC(=O)c1cccc([N+](=O)[O-])c1CS(=O)(=O)c1ccc(C)cc1 | 0.8
13 | Cc1ccsc1/C=N/n1c(=S)[nH]nc(C)c1=O | 0.9
14 | O=C1c2ccccc2NC(c2ccccc2O)N1NS(=O)(=O)c1ccccc1 (stereo unspecified) | 1
15 | CSc1ccc(C(=O)C2CCCN(C(=O)c3ccc(C)nc3)C2)cc1 (stereo unspecified) | 1
16 | COc1ccc(CCNC(=O)CSc2nnc3ccc(-c4ccncc4)nn23)cc1 | 1.1
17 | CC(=O)N/C(=C/c1ccc(OC(F)F)cc1)C(=O)O | 1
18 | Cc1ccc(OCCCC(=O)NC(C)c2ccccc2)c(C)c1 (stereo unspecified) | 1
19 | CCOC(=O)N1CCN(C(c2cccnc2)c2ccc3cccnc3c2O)CC1 (stereo unspecified) | 1.3
20 | COc1cc2c(cc1NC(=O)CN1CCN(S(=O)(=O)c3ccc(F)cc3)CC1)oc1ccccc12 | 2 (active)
21 | Cc1nc2sc(C(c3ccco3)N3CCOCC3)c(O)n2n1 (stereo unspecified) | 0.9
22 | Cc1ccc(S(=O)(=O)C2C(=O)NC3(C)CC2c2ccccc2O3)cc1 (stereo unspecified) | 0.9
23 | CC(=O)Cn1ncc(N2CCOCC2)c(Br)c1=O | 1.1
24 | CCn1c(SCC(=O)Nc2ccccc2F)nc2c(c1=O)SC(C)C2 (stereo unspecified) | 2 (active)
25 | CCc1ccc(Nc2nnc(SCC(=O)c3ccc4c(c3)NC(=O)CO4)s2)cc1 | 1.2
26 | COc1ccc(/C=C/C(=O)NC(=S)NN2CCCCC2c2cccnc2)cc1 (stereo unspecified) | 0.7

Row | Structure (SMILES) | activation factor
27 | COc1ccc(C2N=C(N)N=C(N)N2c2ccccc2)cc1OC (stereo unspecified) | 3 (active)
28 | CC(=O)Nc1ccc(NC(=O)CSCc2cnn(-c3ccccc3)c2-n2cccc2)cc1 | 0.6
29 | Cc1ccccc1C(OCCN(C)C)C1CCCCC1 (stereo unspecified) | 1.1
30 | Cc1ccc(NC(=O)NC(=O)N(C2CCCCC2)S(=O)(=O)c2ccccc2)cc1 | 1.1
31 | Cc1cccc(-n2cnc(C(=O)NNC(=S)Nc3ccccc3)c2)n1 | 1.6
32 | CC(=O)NCCC(=O)Nc1cc(S(=O)(=O)N2CCOCC2)ccc1N1CCOCC1 | 1
33 | COc1ccc(NC(=O)CN2CCN(S(=O)(=O)c3ccc(F)cc3)CC2)cc1Cl | 0.9
34 | COc1ccc(-n2c(C)cc(C(=O)CN3C(=O)NC4(CCc5ccccc54)C3=O)c2C)cc1 (stereo unspecified) | 1
35 | NNC(=O)C1CC(O)CN1S(=O)(=O)c1ccc(Cl)cc1 (stereo unspecified) | 1.1
36 | COCCNc1cc(NCCOC)c([N+](=O)[O-])cc1[N+](=O)[O-] | 1.3
37 | NC(=O)COC(=O)c1cc(S(=O)(=O)N2CCN(c3ccccc3)CC2)ccc1Cl | 1.1
38 | CCOC(=O)C1(Cc2cccc(OC)c2)CCN(C(C)COC)CC1 (stereo unspecified) | 1
39 | O=C(C(=O)N1CCc2ccccc2C1)c1c[nH]c2ccccc12 | 0.9
40 | CCCCC(CC)CNC(=O)C(=O)C1C(=O)Nc2ccccc21 (stereo unspecified) | 0.9
41 | Cc1cc2ccccn2c1C(=O)c1cccc(S(=O)(=O)N2CCOCC2)c1 | 1
42 | O=C(COC(=O)c1cccc(Br)c1)Nc1cccc2c1C(=O)c1ccccc1C2=O | 0.8
43 | COc1cccc(C(=O)Nc2cc3c(cc2Br)OCCCO3)c1 | 1.1
44 | O=C(Nc1ccc2c(c1)C(=O)OC2)Nc1cccc2ccccc12 | 1.1
45 | CCN(CC(=O)Nc1ccc(Cl)c(S(=O)(=O)N(C)C)c1)Cc1nc2ccccc2c(=O)[nH]1 | 2.1 (active)
46 | CCOC(=O)c1nn(-c2ccccc2F)c2nc(Nc3ccccc3)cc(=O)n12 | 1
47 | COc1ccccc1NC(=O)CN1CCN(S(=O)(=O)c2ccc(Br)cc2)CC1 | 1
48 | Cc1cc(Br)ccc1SCC(=O)OCC(=O)NCc1ccc2c(c1)OCO2 | 0.8
49 | CCn1c(C(C)C)n[nH]c1=S | 0.9
50 | O=C(COC(=O)c1ccco1)NCc1ccc(Cl)cc1 | 1
51 | CN(C)c1ccc(NC(=O)CSc2n[nH]c(-c3ccco3)n2)cc1 | 1
52 | O=[N+]([O-])c1cc(S(=O)(=O)Nc2cccc(Cl)c2)ccc1N=Nc1c(O)[nH]c2ccccc12 | 0.8

Row | Structure (SMILES) | activation factor
53 | CCCn1c(C(Cc2ccccc2)NC(=O)COC)nc2ccccc21 (stereo unspecified) | 0.9
54 | CCCn1c(C(O)c2ccc(OCC)cc2)nc2ccccc21 (stereo unspecified) | 19.1 (active)
55 | O=C(Nc1cccn(Cc2ccccc2Cl)c1=O)NC1CCCCC1 | 1
56 | Cc1ccccc1C1=NC(C(F)(F)F)(C(F)(F)F)c2c(n(-c3ccc(F)cc3)c(=O)[nH]c2=O)N1 | 0.9
57 | S=C(NCc1cccnc1)Nc1ccc(Cl)cc1Cl | 0.9
58 | Clc1cccc(CN2COc3c(cc(Cl)c4cccnc34)C2)c1 | 0.8
59 | CCOC(=O)CN1CCC(c2ccccc2)CC1 | 1
60 | CCOC(=O)Cn1c2c(c(-c3ccccc3OC)cc1=O)CCCC2 | 2.1 (active)
61 | CC(NC(=S)Nc1ccc(OC(F)F)cc1)c1ccc(F)cc1 (stereo unspecified) | 0.8
62 | CN(c1ccccc1)S(=O)(=O)c1cccc(NC(=O)Cc2c(F)cccc2Cl)c1 | 0.9
63 | O=C(COC(=O)c1cc([N+](=O)[O-])ccc1NCc1ccccc1)NC1CCCCC1 | 1
64 | COc1ccccc1N1CCN(c2ccc([N+](=O)[O-])nc2)CC1 | 1
65 | CCOC(=O)COc1cc(O)c2c(=O)cc(-c3ccccc3)oc2c1 | 1.1
66 | CCOC(=O)Cn1c(-c2cccnc2Cl)nc2ccccc21 | 1
67 | O=C1Nc2ccc([N+](=O)[O-])cc2C1=Nc1cccc(CO)c1 | 0.9
68 | Cc1[nH]nc(SCC(=O)NCC(C)C)c1[N+](=O)[O-] | 1.2
69 | Clc1ccc(-c2nc3ccccn3c2CN2CCSCC2)cc1 | 1
70 | COc1ccc(C2/C(=C(/O)c3ccccc3)C(=O)C(=O)N2c2ncccn2)cc1OC (stereo unspecified) | 1
71 | Fc1ccc(CNCc2ccc(Br)cc2)cc1 | 0.9
72 | CC1Cc2ccccc2N1C(=O)CSc1nnc(C2CC2)n1C (stereo unspecified) | 1
73 | CCOc1cc(N2CCOCC2)c(OCC)cc1NC(=O)C1=NN(c2cccc(C)c2)C(=O)CC1 | 0.9
74 | COc1cc(NC(=S)NCc2ccc(S(N)(=O)=O)cc2)cc(OC)c1 | 1
75 | Cc1ccccc1CCN(CC(=O)NC1CCCCC1)C(=O)c1csnn1 | 1
76 | Cc1ccc([N+](=O)[O-])c(OCCCNCC(C)O)c1 (stereo unspecified) | 1
77 | CCNS(=O)(=O)c1ccc(NC(=O)Nc2cccc(C(F)(F)F)c2)cc1 | 0.6
78 | CCCC1OC23CCCCC2C(C#N)(C#N)C1(C#N)C(=N)O3 (stereo unspecified) | 1.1

Row | Structure (SMILES) | activation factor
79 | NS(=O)(=O)c1ccc(NC(=O)COC(=O)C2(c3ccc(F)cc3)CCCC2)cc1 | 2.7 (active)
80 | O=[N+]([O-])c1cc(S(=O)(=O)N2CCCC2)ccc1NN=C1CCCC1 | 0.9
81 | CCOc1ccc(C(O)Cc2nc3ccccc3n2C)cc1 (stereo unspecified) | 0.8
82 | CC(C)NC(=S)N1CCN(C(c2ccccc2)c2ccccc2)CC1 | 0.9
83 | Cc1cccc(CC(=O)N2CCN=C2SCc2ccc([N+](=O)[O-])cc2)c1 | 0.8
84 | O=C(Nc1nnc(C2COc3ccccc3O2)o1)c1ccc(F)cc1 (stereo unspecified) | 1
85 | CC(NC(=O)c1ccc(N2CCNCC2)c([N+](=O)[O-])c1)C12CC3CC(CC(C3)C1)C2 (stereo unspecified) | 1.1
86 | COc1cccc(NC(=S)C(C#N)=C2N(C)c3ccccc3N2C)c1 | 1.1
87 | O=C(O)c1ccc2c3c(cccc13)C(=O)N(OS(=O)(=O)c1ccccc1)C2=O | 1.3
88 | CN(C)c1ccc(/C=N/NC(=O)c2ccc(Cn3cc(Br)cn3)o2)cc1 | 1
89 | CC1Cc2nc(SCC(=O)Nc3ccccc3F)n(C)c(=O)c2S1 (stereo unspecified) | 1.1
90 | CC(C)C1Nc2c(C(=O)O)cccc2C(Nc2ccccc2C(=O)O)C1(C)C (stereo unspecified) | 1.1
91 | COc1cccc(-c2ccc(C#N)c(SCC(=O)NCCc3ccc(Cl)cc3)n2)c1 | 0.8
92 | CCc1cc(-c2n[nH]c(=S)n2CC(C)C)cs1 | 1
93 | CC(C)Nc1nnc(SCC(=O)/C=C2\N(C)c3ccccc3C2(C)C)s1 | 1.1
94 | CC(=O)NC1=NN(C(C)=O)C(C)(c2ccc(C)cc2)S1 (stereo unspecified) | 0.9
95 | CN(c1ccc(OCC(=O)OCC(=O)Nc2cccc([N+](=O)[O-])c2)cc1)S(=O)(=O)c1ccc(F)cc1 | 0.8
96 | CCn1c(SCC(=O)Nc2ccc3c(c2)OCCO3)nc2c(c1=O)SC(C)C2 (stereo unspecified) | 1
97 | Cc1ccc(C(=O)NC(=S)NCc2cccnc2)cc1 | 1
98 | Cc1csc(SCC(=O)Nc2sccc2C#N)n1 | 1.2
99 | O=C(CN1C(=O)/C(=C/c2ccccc2F)Sc2ccccc21)NCc1cccnc1 | 1.1
100 | CC(C)OC(=O)CN1CCN(c2ccc(Cl)cc2)CC1 | 1.1
101 | CN(C)S(=O)(=O)c1cc(NC(=O)CN2C(=O)NC3(CCCc4ccccc43)C2=O)ccc1Cl (stereo unspecified) | 1
